According to PubChem BioAssay AID1159580 (chemical genetic matrix, 2015):
About 2,000 (36%) of roughly 5,500 compounds were called active. About 18% were inconclusive and are not listed. No stated cut-off is given here; in the data, active means normalized growth mostly below about 0.91 (no sharp cut-off); inconclusive means no clear call, values can overlap the other calls; inactive means mostly above about 0.92. The list shows a part of the results.

Test: chemical genetic growth profiling, strain panel (AID 1159580);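 further: tested at 20 µM; growth read once vehicle control cultures reached saturation at 30 °C; 1 = growth at the plate median or of vehicle wells; lower values mean less growth of the strain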
Conditions: growth OD
[1] = S. cerevisiae deletion strains, locus YDR150W, strain NUM1, hits give low values
[2] = S. cerevisiae deletion strains, locus YPL055C, strain LGE1, hits give low values
[3] = S. cerevisiae deletion strains, locus YPL241C, strain CIN2, hits give low values
[4] = S. cerevisiae deletion strains, locus YAL013W, strain DEP1, hits give low values
[5] = S. cerevisiae deletion strains, locus YBR229C, strain ROT2, hits give low values
[6] = S. cerevisiae deletion strains, locus YDL101C, strain DUN1, hits give low values
[7] = S. cerevisiae deletion strains, locus YDL134C, strain PPH21, hits give low values
[8] = S. cerevisiae deletion strains, locus YEL061C, strain CIN8, hits give low values
[9] = S. cerevisiae deletion strains, locus YGR078C, strain PAC10, hits give low values
[10] = S. cerevisiae deletion strains, locus YHR030C, strain SLT2, hits give low values
[11] = S. cerevisiae deletion strains, locus YHR087W, strain rtc3, hits give low values
[12] = S. cerevisiae deletion strains, locus YJR043C, strain POL32, hits give low values
[13] = S. cerevisiae deletion strains, locus YJR075W, strain HOC1, hits give low values
[14] = S. cerevisiae deletion strains, locus YKL190W, strain CNB1, hits give low values
[15] = S. cerevisiae deletion strains, locus YLR039C, strain RIC1, hits give low values
[16] = S. cerevisiae deletion strains, locus YLR058C, strain SHM2 (second series), hits give low values
[17] = S. cerevisiae deletion strains, locus YLR085C, strain ARP6, hits give low values
[18] = S. cerevisiae deletion strains, locus YLR262C, strain YPT6, hits give low values
[19] = S. cerevisiae deletion strains, locus YML094W, strain GIM5, hits give low values
[20] = S. cerevisiae deletion strains, locus YMR219W, strain ESC1, hits give low values
[21] = S. cerevisiae deletion strains, locus YMR263W, strain SAP30, hits give low values
[22] = S. cerevisiae deletion strains, locus YMR307W, strain GAS1, hits give low values
[23] = S. cerevisiae deletion strains, locus YNL153C, strain GIM3, hits give low values
[24] = S. cerevisiae deletion strains, locus YNL298W, strain CLA4 (second series), hits give low values
[25] = S. cerevisiae deletion strains, locus YNL322C, strain KRE1, hits give low values
[26] = S. cerevisiae deletion strains, locus YNR030W, strain Alg12, hits give low values
[27] = S. cerevisiae deletion strains, locus YPR135W, strain CTF4, hits give low values

Measured: normalized growth

O=C(O)CCC/C=C\C[C@@H]1[C@@H](/C=C/[C@H](O)C2Cc3ccccc3C2)[C@@H](F)C[C@@H]1O
inactive: S. cerevisiae deletion strains, locus YAL040C, strain CLN3, hits give low values 0.995 | S. cerevisiae deletion strains, locus YCL061C, strain MRC1 (second series), hits give low values 0.998 | [1] 1.01 | S. cerevisiae deletion strains, locus YDR363W, strain ESC2, hits give low values 0.993 | S. cerevisiae deletion strains, locus YER002W, strain NOP16, hits give low values 0.988 | S. cerevisiae deletion strains, locus YNL175C, strain NOP13, hits give low values 0.982 | S. cerevisiae deletion strains, locus YNL197C, strain WHI3, hits give low values 0.989 | S. cerevisiae deletion strains, locus YNL224C, strain SQS1, hits give low values 0.969 | S. cerevisiae deletion strains, locus YOR083W, strain WHI5 (second series), hits give low values 1.02 | [2] 0.99 | [3] 0.996

Cc1cc(N=CNO)c2ccccc2n1
inactive: [4] 1 | [5] 0.994 | S. cerevisiae deletion strains, locus YCL061C, strain MRC1, hits give low values 0.976 | [6] 0.966 | [7] 0.997 | [1] 0.938 | [8] 0.999 | [9] 0.981 | S. cerevisiae deletion strains, locus YGR229C, strain SMI1, hits give low values 1.01 | [10] 0.869 | [11] 1.04 | [12] 0.959 | [13] 1 | [14] 0.997 | [15] 0.959 | [16] 0.989 | [17] 0.932 | [18] 0.988 | [19] 1.01 | [20] 1 | [21] 0.994 | [22] 1.19 | S. cerevisiae deletion strains, locus YNL128W, strain TEP1, hits give low values 0.966 | [23] 0.987 | [24] 0.919 | [25] 0.962 | [26] 0.982 | [2] 1.04 | [3] 0.966 | [27] 0.955

COC(=O)c1c(OC)ccc(N=CNO)c1OC
inactive: [4] 1 | [5] 0.982 | [6] 0.993 | [7] 1.01 | [1] 0.962 | [8] 1.01 | [9] 1 | [10] 1.05 | [11] 0.986 | S. cerevisiae deletion strains, locus YJL187C, strain SWE1, hits give low values 0.985 | [12] 1 | [13] 0.976 | [14] 1.01 | [15] 1.02 | [16] 1 | [17] 0.999 | [18] 0.997 | [19] 0.993 | [20] 0.999 | [21] 0.926 | [22] 0.94 | [23] 0.989 | [24] 1.03 | [25] 1 | [26] 0.996 | [2] 0.888 | [3] 1.01 | [27] 1.07 | S. cerevisiae strains, strain wild type, hits give low values 1.03

CCCCc1ccc(N=CNO)c(C)c1
active: S. cerevisiae deletion strains, locus YDL214C, strain PRR2, hits give low values 0.427 | S. cerevisiae deletion strains, locus YDR477W, strain SNF1, hits give low values 0.463 | S. cerevisiae deletion strains, locus YER123W, strain YCK3, hits give low values 0.242 | S. cerevisiae deletion strains, locus YER133W, strain GLC7, hits give low values 0.41 | S. cerevisiae deletion strains, locus YFR019W, strain FAB1, hits give low values 0.255 | S. cerevisiae deletion strains, locus YGR040W, strain KSS1, hits give low values 0.485 | S. cerevisiae deletion strains, locus YGR052W, strain FMP48, hits give low values 0.246 | [10] 0.225 | S. cerevisiae deletion strains, locus YHR079C, strain IRE1, hits give low values 0.146 | S. cerevisiae deletion strains, locus YHR082C, strain KSP1, hits give low values 0.362 | S. cerevisiae deletion strains, locus YHR205W, strain SCH9, hits give low values 0.475 | S. cerevisiae deletion strains, locus YJL095W, strain BCK1, hits give low values 0.178 | S. cerevisiae deletion strains, locus YJL157C, strain FAR1, hits give low values 0.45 | S. cerevisiae deletion strains, locus YJR066W, strain TOR1 (second series), hits give low values 0.181 | S. cerevisiae deletion strains, locus YJR066W, strain TOR1, hits give low values 0.236 | S. cerevisiae deletion strains, locus YKL048C, strain ELM1, hits give low values 0.604 | S. cerevisiae deletion strains, locus YKL067W, strain YNK1, hits give low values 0.48 | S. cerevisiae deletion strains, locus YKL101W, strain HSL1, hits give low values 0.488 | S. cerevisiae deletion strains, locus YKL203C, strain TOR2, hits give low values 0.391 | S. cerevisiae deletion strains, locus YLR113W, strain HOG1, hits give low values 0.259 | S. cerevisiae deletion strains, locus YLR133W, strain CKI1, hits give low values 0.558 | S. cerevisiae deletion strains, locus YLR403W, strain SFP1, hits give low values 0.465 | S. cerevisiae deletion strains, locus YML070W, strain DAK1, hits give low values 0.321 | S. cerevisiae deletion strains, locus YMR205C, strain PFK2 (second series), hits give low values 0.558 | S. cerevisiae deletion strains, locus YNL020C, strain ARK1, hits give low values 0.529 | S. cerevisiae deletion strains, locus YNL183C, strain NPR1, hits give low values 0.229 | S. cerevisiae deletion strains, locus YNL307C, strain MCK1 (second series), hits give low values 0.452 | S. cerevisiae deletion strains, locus YOL136C, strain PFK27, hits give low values 0.358 | S. cerevisiae deletion strains, locus YOR061W, strain CKA2, hits give low values 0.528 | S. cerevisiae deletion strains, locus YOR119C, strain RIO1, hits give low values 0.332 | S. cerevisiae deletion strains, locus YOR231W, strain MKK1, hits give low values 0.281 | S. cerevisiae deletion strains, locus YPL031C, strain PHO85, hits give low values 0.444 | S. cerevisiae deletion strains, locus YPL153C, strain RAD53, hits give low values 0.369 | S. cerevisiae deletion strains, locus YPL204W, strain HRR25, hits give low values 0.418 | S. cerevisiae deletion strains, locus YPL256C, strain CLN2, hits give low values 0.267
inactive: S. cerevisiae deletion strains, locus YAR019C, strain CDC15, hits give low values 0.985 | S. cerevisiae deletion strains, locus YBL105C, strain PKC1, hits give low values 1.01 | S. cerevisiae deletion strains, locus YBR135W, strain CKS1, hits give low values 0.983 | S. cerevisiae deletion strains, locus YBR136W, strain MEC1, hits give low values 0.976 | S. cerevisiae deletion strains, locus YBR160W, strain CDC28, hits give low values 0.996 | S. cerevisiae deletion strains, locus YDL017W, strain CDC7, hits give low values 0.997 | S. cerevisiae deletion strains, locus YDL028C, strain MPS1, hits give low values 0.974 | [6] 0.914 | S. cerevisiae deletion strains, locus YDL108W, strain KIN28, hits give low values 0.974 | S. cerevisiae deletion strains, locus YDL132W, strain cdc53, hits give low values 0.977 | S. cerevisiae deletion strains, locus YDR052C, strain DBF4, hits give low values 0.995 | S. cerevisiae deletion strains, locus YDR054C, strain cdc34, hits give low values 0.967 | S. cerevisiae deletion strains, locus YDR226W, strain ADK1, hits give low values 0.986 | S. cerevisiae deletion strains, locus YFL009W, strain cdc4, hits give low values 0.986 | S. cerevisiae deletion strains, locus YFL029C, strain CAK1, hits give low values 0.977 | S. cerevisiae deletion strains, locus YFR003C, strain YPI1, hits give low values 0.99 | S. cerevisiae deletion strains, locus YFR028C, strain CDC14, hits give low values 0.967 | S. cerevisiae deletion strains, locus YGR092W, strain DBF2, hits give low values 0.575 | S. cerevisiae deletion strains, locus YIL147C, strain SLN1, hits give low values 0.985 | S. cerevisiae deletion strains, locus YJL128C, strain PBS2, hits give low values 0.982 | S. cerevisiae deletion strains, locus YJR016C, strain ILV3, hits give low values 0.996 | S. cerevisiae deletion strains, locus YKL193C, strain SDS22, hits give low values 0.978 | S. cerevisiae deletion strains, locus YMR001C, strain CDC5, hits give low values 0.982 | S. cerevisiae deletion strains, locus YMR277W, strain FCP1, hits give low values 0.977 | S. cerevisiae deletion strains, locus YNL006W, strain LST8, hits give low values 1 | S. cerevisiae deletion strains, locus YNL161W, strain CBK1, hits give low values 0.992 | S. cerevisiae deletion strains, locus YNL207W, strain RIO2, hits give low values 0.968 | S. cerevisiae deletion strains, locus YNL222W, strain SSU72, hits give low values 0.985 | S. cerevisiae deletion strains, locus YOL078W, strain AVO1, hits give low values 0.948 | S. cerevisiae deletion strains, locus YOR329C, strain SCD5, hits give low values 0.993 | S. cerevisiae deletion strains, locus YPL209C, strain IPL1, hits give low values 0.993 | S. cerevisiae deletion strains, locus YPR025C, strain CCL1, hits give low values 0.993 | S. cerevisiae deletion strains, locus YPR106W, strain ISR1, hits give low values 0.989 | S. cerevisiae deletion strains, locus YPR111W, strain DBF20, hits give low values 0.995 | S. cerevisiae deletion strains, strain NNK1, hits give low values 0.974 | S. cerevisiae deletion strains, strain TSCII, hits give low values 0.964
